Measurements reported in PubChem BioAssay (NCI).
About 79,000 compounds went through this panel and 15% of them were active in at least one assay; those are over-represented in the sample as a whole. A number with no mark means an inactive call. Active and inactive are the calls of the source. Rule as the data show it: active = growth inhibition above about 70%; inactive = the rest.

Assay: NCI Yeast Anticancer Drug Screen. Data for the rad18 strain (AID 177)
Details: S. cerevisiae rad18 mutant growth inhibition, stronger effect = higher value
Description: Growth inhibition of yeast strains with defined genetic alterations is measured as a screen for potential anti-cancer activity. Selected strains with alterations in DNA damage repair or cell cycle control were exposed to compounds and growth inhibition was measured relative to vehicle treated controls. The strain used in this assay is rad18

Row | Compound | growth inhibition (at 1.2 µM) [%] | growth inhibition (at 3.7 µM) [%] | growth inhibition (at 11.0 µM) | growth inhibition (at 33.0 µM) | growth inhibition (at 100.0 µM)
1 | O=C1C(C(O)(C(F)(F)F)C(F)(F)F)CCC1C(O)(C(F)(F)F)C(F)(F)F (stereo not given) | 4 | 6 | 3% | -2% | 11%
2 | CCCCCCCCCCCCCCCCCN | -38 | -18 | 61% | 15% | 93% (active)
3 | [O-]c1c2cc(-[n+]3c(-c4ccccc4)cc(-c4ccccc4)cc3-c3ccccc3)cc1COCCOCCOCCOCCOC2 | -1 | -3 | -3% | 6% | 74% (active)
4 | O=C(Nc1ccn(C2CC(O)C(COC(c3ccccc3)(c3ccccc3)c3ccccc3)O2)c(=O)n1)c1ccccc1 (stereo not given) | -35 | 21 | 86% (active) | 85% (active) | 83% (active)
5 | O=C(Cc1ccccc1)c1ccc(O)cc1 | -34 | -41 | -11% | 69% | 89% (active)
6 | C[Si](C)(C)Cc1ccccc1C(=O)O | 2 | 3 | 1% | 65% | 97% (active)
7 | COc1ccc2nc(N/N=C/c3sccc3C)cc(C)c2c1 | 5 | 16 | 8% | 98% (active) | 96% (active)
8 | CCOC(=O)/C(O)=C(/C=N/C(=S)Nc1c(CC)cccc1CC)C(=O)OCC | -4 | -8 | 8% | 46% | 62%
